GC-A act – GC-A (human) enzyme activation | HEK293 GC-A cells, cGMP TR-FRET, EC30 ANP; 0% at EC30 ANP, 100% saturating ANP | hit rate 0.14% among 370,000 | P16066 | activation, % at 10 µM; in the data active = activation above about 40%
PfM18AAP inh – PfM18AAP enzyme inhibition. recombinant PfM18AAP, H-Glu-NHMec fluorogenic cleavage. inhibition, % at 7.35 µM. hit rate 1.2% among 290,000. AID 1822;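 active = inhibition above the campaign mean inhibition over all tested compounds plus 3 SD, cut at about 28% in these data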
PLCg1 inh – PLC-gamma1 (human) inhibition, primary screen; P19174; hit rate 0.84% among 370,000; inhibition, % at 12.2 µM; AID 720700; purified PLC-gamma1, fluorogenic substrate, fluorescence; in the data active = inhibition above about 9.5%
Rce1 inhib – blocks yeast Ras-converting enzyme | Q03530 | yeast membranes, quenched prenylated peptide cleavage fluorescence | calls only | hit rate 0.27% among 290,000 | AID 2563;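 active = fall in fluorescence gain of 50% or more versus controls, with final raw signal at or below 3038400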
NPR2 activator – GC-B (human) receptor activation | P20594 | HEK293-GC-B cells, CNP EC30, cGMP TR-FRET; 0% at EC30 CNP, 100% saturating CNP | activation, % at 10 µM | hit rate 0.11% among 370,000;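 active = activation at 10 µM reaching about 35% in either raw or pattern-adjusted values, limit read from the data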
PLC-beta3 inh – PLC-beta3 (human) inhibition, primary screen. Q01970. Purified PLC-beta3, fluorogenic substrate, fluorescence. inhibition, % at 12.2 µM. hit rate 0.18% among 370,000. AID 720704; in the data active = inhibition above about 11%
Hits are given with their value; . = inactive; / = no result given; + = active, no number. This is a sample that favours compounds with a hit; in the whole collection about 2.2% have one here.

SMILES	GC-A act	PfM18AAP inh	PLCg1 inh	Rce1 inhib	NPR2 activator	PLC-beta3 inh
S=c1nc(-c2ccccc2)n(-c2ccccc2)[nH]1	.	29.5	.	.	.	.
O=c1[nH]c(CSc2nnnn2-c2ccc(Cl)cc2)nc2ccccc12	.	.	.	.	.	.
Cc1cc(N2C(=O)C3C4C=CC(C4)C3C2=O)ccc1NC(=O)c1cccs1 (stereo not given)	.	.	.	+	.	.
COc1ccc(OC)c(CN2C(=O)c3ccnn3CC2(C)c2nnnn2C2CCCC2)c1 (stereo not given)	.	/	.	/	.	.
O=C(CCNC(=O)N1CC(=O)Nc2ccccc21)NCCc1cccc(F)c1	.	.	.	+	.	.
Cc1cccc(C)c1OCc1cccc(C2Nc3ccccc3C(=O)N2Cc2ccco2)c1 (stereo not given)	.	/	.	/	.	.
CCCCn1c(=O)c(-c2ccccc2)c(O)c2ccccc21	.	.	.	+	.	.
O=C(NNC(=O)c1ccccc1O)c1ccco1	.	.	.	.	.	.
N#Cc1c(OCC(=O)c2ccccc2)nc2c(c1-c1ccco1)CCc1ccccc1-2	.	.	.	+	.	.
C[C@@H]1OC(c2ccccc2)N(C)[C@H]2C[C@H]3c4[nH]c5cccc(-c6ccccc6)c5c4CCN3C[C@@H]12 (stereo not given in full)	.	/	.	/	.	.
O=C1N(c2ccccc2)CC2CC(c3ccccc3)N3CCCC123 (stereo not given)	.	/	.	/	.	.
C=C(C)[C@H]1CC=C(C(=O)O)CC1	.	/	/	/	.	/
Cc1ccc(-n2c(SCC(=O)c3ccccc3Cl)nnc2-c2cnccn2)cc1	.	/	.	/	.	.
CN(CC(=O)Nc1cccc(F)c1)C(=O)Cc1n[nH]c(=O)c2ccccc12	.	/	.	/	.	.
C/C(=C1/SC(N2CCOCC2)=NC1=O)c1ccc(Cl)cc1	.	.	.	.	.	.
COc1ccc(CN=Cc2c(O)[nH]c3ccccc23)cc1	.	.	10.0	.	.	.
CCN1CCC2(CC1)N=C(c1ccc(F)cc1)C(=S)N2C(=O)c1ccc(C(C)(C)C)cc1	.	.	.	.	.	.
Cc1ccc(/C=C2/NC(=O)N(Cc3ccc(Br)cc3)C2=O)o1	.	.	.	.	49	.
C=CCc1cccc(/C=N/NC(=O)c2ccccc2OC)c1O	.	30	.	.	.	.
COC(=O)c1cc(S(=O)(=O)N2CCN(c3ccccc3Cl)CC2)cn1C	.	/	.	/	.	.
Cc1c(/C=N/NC(=O)c2cccnc2)c2ccccc2n1Cc1ccccc1	58	.	.	.	.	.
COC(=O)Nc1nnc(-c2ccncc2)s1	.	.	.	+	.	.
COc1ccccc1/C=C1\SC(=S)N(Nc2nc(C)cc(C)n2)C1=O	.	.	.	.	.	.
CCOC(=O)C1=C(CS(=O)(=O)c2ccc(F)c(C)c2)NC(=O)NC1c1ccc(O)c(O)c1 (stereo not given)	.	74.8	.	.	.	.
O=C(CCC1CCCN(c2ncccn2)C1)NCc1ccccc1F (stereo not given)	.	32	.	.	.	.
SMILES	GC-A act	PfM18AAP inh	PLCg1 inh	Rce1 inhib	NPR2 activator	PLC-beta3 inh
CCOC(=O)c1c(N)sc(C(=O)Nc2ccccc2)c1C	.	.	.	/	.	.
CC(C)CNC(=O)Nc1ccc(F)c(Cl)c1	.	.	.	+	.	.
CSc1nc(NCC(C)O)c2c3c(sc2n1)CN(C)CC3 (stereo not given)	.	.	.	+	.	.
CCOc1ccccc1-c1c2cc(O)c(=O)cc-2oc2cc(O)c(O)cc12	/	30	/	/	/	/
Clc1ccc(-n2nnnc2SCc2c(-c3ccccc3)nc3sccn23)cc1	.	.	.	.	39	.
NCCC(=O)NC[C@H]1O[C@@H](n2cnc3c(N)ncnc32)[C@H](O)[C@@H]1O	.	/	.	/	.	.
CC[C@H]1C=C[C@@H](C(C(=O)OC)C(=O)OC)CN1C(C)=O	.	/	25.2	/	.	.
COc1ccc(/C(C)=N/Nc2ccc(C(=O)O)cc2)cc1OC	.	28.6	.	.	.	.
CN1CCN(c2ccc3c(c2)Oc2ccccc2CN(Cc2cn(Cc4ccc(C(F)(F)F)cc4)nn2)S3(=O)=O)CC1	.	/	.	/	.	.
Nc1ncc(-c2ccccc2)c(-c2ccc(O)cc2O)n1	46.1	.	.	.	.	.
C[C@@H]1ON(C)[C@H]2C[C@H]3c4[nH]c5c(-c6ccc7c(c6)OCO7)cccc5c4CCN3C(=O)[C@@H]12	.	/	.	/	.	.

Source: PubChem BioAssay
